Screening data from PubChem.
Most compounds without a hit are left out; they make up all but 6.2% or so of the library.
KB-V1 MDR tox = kills drug-selected multidrug resistant KB-V1 cells; KB-V1 MDR cells viability, CellTiter-Glo, 72 h; Potency, µM (top dose mostly 46.1 µM), hits mostly cytotoxic; 400,000 compounds, 3.4% hits; AID 1347076; note: nearly all actives have a fitted effect of over 60% in size
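KB-V1 MDR subline cells in DMEM (phenol-red free, 10% FBS) exposed to compounds in qHTS concentration series for 72 h at 37 degrees C. Viability read by CellTiter-Glo luminescence; concentration-effect curves fitted after normalization and correction.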
KB-3-1 tox = KB-3-1 parental cell cytotoxicity. AID 1347075. Potency, µM (series often up to 46.1 µM), usual class: cytotoxic. KB-3-1 viability, CellTiter-Glo ATP luminescence, 72 h. 400,000 compounds, 1.4% hits; note: nearly all actives have a fitted effect of over 60% in size
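Here the drug-naive KB-3-1 line serves as comparator for MDR sub-line selectivity; cells received compound titrations, 72 h at 37 °C, then CellTiter-Glo readout.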
ATXN2 expr inh = inhibitors of ATXN2 expression. Potency, µM (series often up to 57 µM), actives largely listed as inhibitors. HEK-293 ATXN2-luciferase reporter, luminescence, 24 h. 360,000 compounds, 0.72% hits; note: nearly all actives have a fitted effect of over 55% in size
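qHTS (up to 57 uM final) was run with 24 h compound exposure of reporter cells at 37 °C. Each well was multiplexed: SteadyGlo luminescence measured ATXN2-luciferase expression after a fluorogenic Gly-Phe-AFC viability readout (25 uM final).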
ATXN viability = cell viability loss in ATXN counter-screen | S2 cells (HEK-293 line with an ATXN2-luciferase reporter) viability, CellTiter-Fluor protease fluorescence, 24 h | Potency, µM (series often up to 56.7 µM), most hits filed as cytotoxic | 400,000 compounds, 0.49% hits | AID 651635; note: nearly all actives have a fitted effect of over 40% in size
HT1080-NT tox = kills 2HG-producing HT-1080-NT fibrosarcoma cells; HT-1080-NT fibrosarcoma viability, CellTiter-Glo ATP luminescence, 48 h; Potency, µM (highest dose often 46.1 µM), most hits filed as cytotoxic; 360,000 compounds, 1.6% hits; AID 686970;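 note: NT is the 2HG producing partner of a matched IDH1 knockdown line; nearly all actives have a fitted effect of over 55% in size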
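Fibrosarcoma NT cells, 750 per well in 5% FBS RPMI, were exposed to compound for 48 hours. Viability: CellTiter-Glo luminescence.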
HT1080 IDH1KD tx = HT-1080 IDH1 knockdown cell toxicity (counter line); 360,000 compounds, 2% hits; Potency, µM (highest dose often 46.1 µM), most hits filed as cytotoxic; HT-1080 IDH1 knockdown viability, ATP luminescence, 48 h
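In this qHTS, HT-1080 cells depleted of IDH1 are exposed for 48 h at 37 °C to compound titrations. Toxicity is scored from CellTiter-Glo luminescence, with DMSO as full viability and medium alone as none.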
Hits are given with their value; ! = a repeat was not active. Calls come from the whole dose curve; as a rule, active = well fitted curve in the direction sought with a large enough effect; inconclusive = small, poorly fitted or top-dose-only effect, or another doubt; inactive = no such curve, though single readings can be large; an effect the other way counts as inactive or inconclusive.

For COCCCNC(=O)c1cnn(-c2ncc3c(n2)-c2ccccc2CCC3)c1C the results were ATXN viability inactive.
`COc1ccc(C(=O)C[n+]2cc(Br)cc3ccccc32)cc1` gave KB-V1 MDR tox inactive and KB-3-1 tox inactive.
`CCOC1=C2CN(S(=O)(=O)c3ccc(C)cc3)[C@H](c3cccc4ccccc34)C[C@H]2C(C#N)(C#N)C(C#N)(C#N)C1` gave KB-V1 MDR tox inactive, KB-3-1 tox inactive, ATXN2 expr inh 14.1µM, HT1080-NT tox inconclusive and HT1080 IDH1KD tx inconclusive.
Screening CCc1ccccc1NC(=O)CCNS(=O)(=O)c1ccc2c(c1)CCN2C(=O)C1CC1 returned KB-V1 MDR tox inactive, KB-3-1 tox inactive, ATXN2 expr inh inactive and ATXN viability inactive.
`Cc1cc(Cl)ccc1N=C1N=C(N)c2ccccc21` gave KB-V1 MDR tox inactive, KB-3-1 tox inactive, ATXN2 expr inh inactive, ATXN viability inconclusive, HT1080-NT tox 23.1µM and HT1080 IDH1KD tx inconclusive.
Screening CCC(=O)NC(NC(=S)Nc1cccc2cccnc12)C(Cl)(Cl)Cl (centres undefined) returned KB-V1 MDR tox inactive, KB-3-1 tox inactive, ATXN2 expr inh inactive, ATXN viability inactive, HT1080-NT tox inactive and HT1080 IDH1KD tx inactive.
For CC1=Nn2c(nnc2-c2cc(-c3ccccc3)n[nH]2)SC1 the results were KB-V1 MDR tox inactive, KB-3-1 tox inactive, ATXN2 expr inh inactive, ATXN viability inactive, HT1080-NT tox inactive and HT1080 IDH1KD tx inactive.
For Cc1ccc(NC(=S)NN(C)c2cc(C)nc(C)n2)cc1 the results were KB-V1 MDR tox 18µM, KB-3-1 tox inactive, ATXN2 expr inh inactive, ATXN viability inconclusive, HT1080-NT tox inactive and HT1080 IDH1KD tx inactive.
Screening COc1cc(/C=N/NC(=O)COc2ccc(Cl)cc2)ccc1OS(=O)(=O)c1ccc(C)cc1 returned KB-V1 MDR tox 16µM, KB-3-1 tox inactive, ATXN2 expr inh inactive, ATXN viability inactive, HT1080-NT tox inconclusive and HT1080 IDH1KD tx inconclusive.
`CC(O)(c1ccccc1)c1nc(-c2ccncc2)cs1` (centres undefined) gave KB-V1 MDR tox inconclusive, KB-3-1 tox inactive, ATXN2 expr inh inactive, ATXN viability inactive, HT1080-NT tox active and HT1080 IDH1KD tx inactive.
For CCOc1ccccc1NC(=O)CSc1nc2cc(OC)c(OC)cc2c2nc(CCn3c(C)nc4ccccc43)nn12 the results were KB-V1 MDR tox inactive, KB-3-1 tox inactive, ATXN2 expr inh inactive and ATXN viability inactive.
Screening COc1ccc(S(=O)(=O)N2CCCCCC2)cc1NC(=O)Cc1cc(OC)c(OC)c(OC)c1 returned KB-V1 MDR tox 2.3µM, KB-3-1 tox inactive, ATXN2 expr inh inactive, ATXN viability inconclusive, HT1080-NT tox inactive and HT1080 IDH1KD tx inactive.
For Cc1csc2nc(COc3ccccc3NC(=O)c3ccc(C(C)(C)C)cc3)cc(=O)n12 the results were KB-V1 MDR tox inactive, KB-3-1 tox inactive, ATXN2 expr inh inactive and ATXN viability inactive.
Cc1ccc(NC(=O)Cn2c(=O)n(Cc3nc(C)no3)c(=O)c3cc4c(cc32)OCO4)c(C)c1 was read as KB-V1 MDR tox inactive, KB-3-1 tox inactive, ATXN2 expr inh inactive and ATXN viability inactive.
Screening CC(C)(C)c1nnc(NS(=O)(=O)c2ccc(N)cc2)s1 returned ATXN2 expr inh inactive and ATXN viability inactive.
For O=C(NCCCN1CCc2ccccc2C1)Nc1ccc(Cl)cc1 the results were KB-V1 MDR tox 15µM, KB-3-1 tox inactive, ATXN2 expr inh inactive, ATXN viability inactive, HT1080-NT tox inconclusive and HT1080 IDH1KD tx inconclusive.
COc1cccc(CNC(=O)c2cc3oc4ccccc4c3n2C)c1OC was read as KB-V1 MDR tox 6.5µM, KB-3-1 tox inconclusive, ATXN2 expr inh inactive, ATXN viability inactive, HT1080-NT tox inconclusive and HT1080 IDH1KD tx inconclusive.
O=C(CCl)Nc1cccc(Oc2cnccn2)c1 was read as KB-V1 MDR tox inconclusive, KB-3-1 tox 21µM, ATXN2 expr inh inconclusive, ATXN viability 22µM, HT1080-NT tox inconclusive and HT1080 IDH1KD tx inconclusive.
